# Experimental data from PubChem BioAssay AID1345085 (National Center for Advancing Translational Sciences (NCATS), 2018).
# Results filed as inconclusive are left out. Activity calls are given as the source filed them. Calls come from the whole dose curve; as a rule, active = well fitted cell-killing curve with a large enough effect; inconclusive = small, poorly fitted or top-dose-only effect, or effect the other way; inactive = no such curve, though single readings can be large or run the other way.
# System: Hek293T
# Assay: Confirmatory qHTS for gynecologic anti-cancer compounds from libraries of approved drugs and bioactive compounds; note: nearly all actives have a fitted effect of over 55% in size
# Conditions: gynecologic cancer cell panel viability, ATPlite luminescence, 48 h; series mostly up to 57.6 µM; activity change, negative = viability loss: at the top concentration
# Method in brief: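 Viability is measured as ATP-dependent luciferase light using ATPlite, read 15 min after reagent addition at room temperature. Compounds, in DMSO, span 57.5 uM down to 0.977 nM over 11 threefold steps for 48 h.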
# % is set by controls: 0 for no effect and ±100 for the full control effect; potency is the fitted concentration of half-maximal effect.
SMILES,Potency,"activity change, negative = viability loss"
C[C@H]1CCC/C=C/C2C[C@H](O)C[C@H]2[C@H](O)/C=C/C(=O)O1 (stereo partly drawn),1090 nM (active),–
C=C(C)[C@H]1Cc2c(ccc3c2O[C@@H]2COc4cc(OC)c(OC)cc4[C@@H]2C3=O)O1,432 nM (active),–
CCNC(=O)C[C@@H]1N=C(c2ccc(Cl)cc2)c2cc(OC)ccc2-n2c(C)nnc21,–,21.5% (inactive)
